# The list is not random: actives were taken first. Their share in the collection is about 1.4%.
# GSIS activator – primary screen for activators of insulin secretion dependent on glucose, INS-1E cells, GLuc reporter luminescence; activation, % at 16.6 µM; INS-1E GLuc reporter insulin secretion, 2-3 h; AID 743287; hit rate 0.61% among 370,000;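 active = lowest replicate activation of at least 40%, so every replicate reaches that level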
# PGC1a acetyl inh – modulators of PGC1a acetylation; AID 651687; hit rate 0.17% among 350,000; U2OS PGC1a acetylation, AlphaScreen anti-acetyl-lysine; with virally co-expressed GCN5 acetyltransferase; inhibition, % at 15.6 µM;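 active = every replicate shows inhibition of at least 40%; inconclusive = mean inhibition at least 40% but some replicate below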
# RAD52 inh – blocks human RAD52 DNA annealing. recombinant RAD52 DNA annealing, FRET fluorescence. inhibition, % at 18.7 µM. hit rate 0.46% among 360,000. AID 651710;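 active = every replicate showing at least 50% inhibition; inconclusive = mean inhibition at least 50% but not in every replicate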
# ERAP1 inh – ERAP1 (human) enzyme inhibition; hit rate 0.15% among 340,000; AID 652197; inhibition, % at 10.7 µM; recombinant ERAP1, Leu-AMC fluorescence, 60 min;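 active = mean replicate inhibition of at least 30%, or all replicates individually reaching that 30% level; inactive = mean below 30% and not every replicate reaching it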
# MLL AF4-AF9 inh – MLL-AF4/AF9 protein interaction inhibition; P42568; AlphaScreen, biotin-AF4 peptide binding to FLAG-AF9; inhibition, % at 10 µM; hit rate 0.47% among 350,000; AID 651704;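 active = every replicate reaching a set inhibition limit, whatever the replicate mean, cut at about 25% in these data; inconclusive = mean inhibition reaches that limit but some replicates miss it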
# RAD54 branch – RAD54 (human) branch migration inhibition; Q92698; RAD54 Holliday junction branch migration, FAM/BHQ fluorescence; inhibition, % at 10.4 µM; hit rate 0.14% among 360,000; AID 602329;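 active = mean normalized replicate activity at least 40 and at least half of replicates scoring 40 or more; inconclusive = only one of the two criteria met; inactive = mean below 40 and under half of replicates reaching 40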;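 note: inhibitors cause a drop in the FAM fluorescence signal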
# Target sequence (Q92698 whole entry, looked up): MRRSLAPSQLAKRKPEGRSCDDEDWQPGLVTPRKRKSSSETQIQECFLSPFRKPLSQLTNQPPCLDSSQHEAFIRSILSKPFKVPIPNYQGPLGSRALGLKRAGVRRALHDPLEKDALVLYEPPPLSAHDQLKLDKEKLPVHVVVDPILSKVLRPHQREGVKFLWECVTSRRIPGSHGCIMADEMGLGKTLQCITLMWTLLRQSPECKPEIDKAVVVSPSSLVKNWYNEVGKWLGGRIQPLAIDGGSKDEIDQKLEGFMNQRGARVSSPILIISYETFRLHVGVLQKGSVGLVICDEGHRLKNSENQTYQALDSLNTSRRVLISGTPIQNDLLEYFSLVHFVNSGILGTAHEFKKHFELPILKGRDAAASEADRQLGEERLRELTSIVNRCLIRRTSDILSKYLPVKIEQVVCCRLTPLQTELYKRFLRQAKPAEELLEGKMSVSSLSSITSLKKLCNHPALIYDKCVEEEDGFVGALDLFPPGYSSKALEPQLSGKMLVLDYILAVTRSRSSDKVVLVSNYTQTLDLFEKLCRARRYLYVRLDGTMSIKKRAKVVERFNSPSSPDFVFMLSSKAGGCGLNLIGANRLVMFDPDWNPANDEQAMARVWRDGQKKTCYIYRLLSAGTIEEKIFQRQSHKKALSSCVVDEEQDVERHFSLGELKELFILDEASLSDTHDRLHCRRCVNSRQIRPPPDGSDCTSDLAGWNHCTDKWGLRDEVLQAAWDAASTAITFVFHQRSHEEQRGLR
# RAD52 DNA ctr – counter-screen for RAD52 inhibitors: DNA binding compounds | shares compounds with RAD52 inh | Salmon sperm DNA/acridine orange FP displacement | hit rate 8% among 1,000 | AC50, µM;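 active = fitted half-maximal concentration for signal loss at or below twice the highest dose tested, in every separate run, actives reach about 64 µM in these data; inconclusive = runs disagree, or flat partial signal loss, or poor fit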
# A number is an active result; i = inactive; ? = inconclusive; nt = no result shown.
SMILES,GSIS activator,PGC1a acetyl inh,RAD52 inh,ERAP1 inh,MLL AF4-AF9 inh,RAD54 branch,RAD52 DNA ctr
COc1ccccc1Nc1nc(-c2ccccc2)nc2ccccc12,i,nt,i,i,i,nt,nt
CCC(/C=C1\Sc2ccc(OC)cc2N1CC)=C\c1sc2ccc(OC)cc2[n+]1CCCS(=O)(=O)[O-],i,nt,i,i,i,i,nt
O=C(CCn1nc(-c2ccc(Cl)cc2)ccc1=O)NCCCN1CCCCCC1,i,nt,63.0,i,nt,i,i
Cc1cc(=O)oc2cc(OCC(=O)NC3CCN(Cc4ccccc4)CC3)ccc12,i,i,i,i,i,i,nt
O=C(O)C[C@@H]1CC[C@@H](NC(=O)Nc2ccccc2)[C@@H](CO)O1,i,i,i,i,i,i,nt
CC(=O)Nc1cccc(Oc2nc(NCCN(C)C)nc3ccsc23)c1,nt,nt,90,i,i,i,i
C[n+]1ccccc1COc1ccc(C(C)(C)C)cc1,nt,nt,99,i,i,nt,i
CCN1CCc2nc(NC(=O)c3ccccc3)sc2C1,nt,nt,nt,nt,nt,i,nt
Cc1nc2cc(-c3ccc(Cl)cc3)nn2c(NCCN(C)C)c1C,i,nt,76.8,i,i,nt,i
Cc1ccc(C)c(OCC(O)CN2CCN(CCN3C(=O)c4cccc5cccc(c45)C3=O)CC2)c1 (stereo not drawn),i,nt,99,i,i,nt,i
CC=Cc1ccc2n(c1=O)C[C@H]1[C@H](CO)[C@@H](C(=O)NC3CCCC3)N(Cc3ccccc3)[C@@H]21 (mixture of isomers),i,nt,i,i,i,i,nt
CO[C@H]1CN(C)C(=O)c2cc(NS(=O)(=O)CC(F)(F)F)ccc2OC[C@@H](C)N(CCC(F)(F)F)C[C@@H]1C,i,i,i,i,i,i,nt
O=C(C[C@@H]1C=C[C@H](NS(=O)(=O)c2ccc(F)cc2)[C@H](CO)O1)N1CCC(Cc2ccccc2)CC1,i,i,i,i,i,i,nt
CC(C)NC(=O)N1C2CN(Cc3ccc(F)cc3)CC1C2c1ccc(Br)cc1 (stereo not drawn),i,nt,nt,nt,nt,nt,nt
CCN1CCN(CCNC(=O)c2ccc3nc(-c4cccc(C)c4)c(-c4cccc(C)c4)nc3c2)CC1,i,i,68,i,28,i,i
O=C(CC(C(=O)O)c1cccc(Br)c1)c1ccc(Cl)cc1 (stereo not drawn),nt,i,107.8,i,i,i,i
CCCC#Cc1ccc2c(c1)O[C@@H](CN(C)C(=O)C1CCCCC1)[C@H](C)CN([C@@H](C)CO)S2(=O)=O,i,i,nt,nt,nt,nt,nt
CCOc1ccccc1N1CCN(Cc2cccc(OC)c2O)CC1,i,nt,nt,nt,nt,nt,nt
COc1ccc(C2=NOC(C(=O)NCc3ccccn3)C2)cc1 (stereo not drawn),nt,i,nt,nt,nt,i,nt
COc1ccc2c(c1)c[n+](C)c1c3cc(OC)c(OC)cc3ccc21,nt,nt,109,i,i,nt,36µM
COc1ccc(OC)c2sc(N(CCN(C)C)C(=O)c3cc(Cl)sc3Cl)nc12,i,nt,51,i,i,nt,i
CN(C)c1ccc(N=Nc2ccc(S(N)(=O)=O)cc2)cc1,i,i,i,i,i,i,nt
COCC#Cc1ccc2c(c1)O[C@H](CN(C)Cc1ccccn1)[C@@H](C)CN([C@H](C)CO)S2(=O)=O,i,i,i,i,i,i,nt
COC(=O)C1=C(C)N(Cc2ccc(C(F)(F)F)cc2)C(=NCc2ccccc2C(F)(F)F)NC1c1ccccc1 (stereo not drawn),i,nt,i,i,nt,nt,nt
COc1cc(NC(C)CCCN)c2ncccc2c1 (stereo not drawn),nt,i,84.5,i,30.7,i,i
SMILES,GSIS activator,PGC1a acetyl inh,RAD52 inh,ERAP1 inh,MLL AF4-AF9 inh,RAD54 branch,RAD52 DNA ctr
CCC(=O)Nc1ccc2c(c1)C(=O)N(C)C[C@@H](OC)[C@H](C)CN(C(=O)C1CCC1)[C@@H](C)CO2,i,i,nt,nt,nt,nt,nt
COCC(=O)N(C)C[C@@H]1Oc2ncc(C#CCC3CCCC3)cc2C(=O)N([C@H](C)CO)C[C@H]1C,i,i,i,i,i,i,nt
Cc1ccc(C(=O)N/C(=C\c2ccc(-c3cccc([N+](=O)[O-])c3)o2)C(=O)NCCCN(C)C)cc1,nt,i,67,i,i,i,i
C(=N\N=C\c1ccccn1)/c1ccccn1,i,i,i,i,i,i,nt
COc1cccc(CNCCSc2nnnn2C)c1OC,i,i,103.4,i,i,i,i
CCCCCc1cc(=O)oc2c(C(CCN(CC)CC)c3ccc(N(C)C)cc3)c(OC)cc(OC)c12 (stereo not drawn),nt,i,59.7,i,51.8,i,i
Cc1ccc2ccccc2[n+]1CCCS(=O)(=O)[O-],nt,i,nt,nt,nt,i,nt
CC(=O)N[C@H]1C=C[C@H](CC(=O)NCC2CCCCC2)O[C@@H]1CO,i,i,i,i,i,i,nt
CCN1/C(=C/c2sc(-c3ccccc3C)c[n+]2C)Sc2ccccc21,i,nt,69,i,i,nt,i
O=C(CSc1nc2ccccc2[nH]1)Nc1nc(-c2cccc(Br)c2)cs1,nt,nt,i,i,i,nt,nt
CCCNC1=CC(=O)CC(C)(C)C1,nt,nt,98,i,i,nt,i
CCC(/C=C1\Sc2ccc(OC)cc2N1CCO)=C\c1sc2ccc(OC)cc2[n+]1CCO,i,i,83,i,i,i,i
COCC#Cc1ccc([C@@H]2[C@@H](CO)N3C(=O)CN(C(=O)Nc4cc(F)ccc4F)C[C@H]23)cc1,i,nt,nt,nt,nt,nt,nt
CN1CCN(c2nc(-c3ccccc3O)nc3ccccc23)CC1,i,nt,53,i,i,nt,i
COCC(=O)Nc1ccc2c(c1)[C@H]1C[C@H](CC(=O)N(C)C)O[C@@H](CO)[C@H]1O2,i,i,nt,nt,nt,nt,nt
O=C(C[n+]1ccc2ccccc2c1)c1ccc2ccc3ccccc3c2c1,i,nt,89.9,i,i,nt,i
CCC(C)Sc1ccc([C@H]2N[C@@](Cc3ccccc3)(C(=O)OC)[C@H]3C(=O)N(C)C(=O)[C@@H]23)cc1 (stereo partly drawn),i,i,98,i,i,i,i
COc1cccc(CNC(=O)C[C@@H]2C=C[C@@H](NC(=O)C3CCC3)[C@H](CO)O2)c1,i,i,nt,nt,nt,nt,nt
COc1cccc(CN2C[C@@H]3N[C@H](C2)C3c2ccc(-c3ccccc3C)cc2)c1 (stereo partly drawn),i,i,nt,nt,nt,nt,nt
COc1cc2cc(CN(CCc3cccc(C)c3)C(=S)NCCCN(C)C)c(=O)[nH]c2cc1OC,i,nt,51,i,i,nt,i
O=C(c1ccccc1)N1CC2(C1)[C@H](c1ccccc1)[C@@H](CO)N2Cc1cccnc1,i,i,i,i,i,nt,nt
O=C1c2ccccc2C(=O)c2c(NCCCN(CCO)CCO)cccc21,i,i,93,i,?,nt,4.3µM
C[C@H](CO)N1C[C@H](C)[C@@H](CN(C)S(=O)(=O)c2ccccc2)Oc2ccc(NC(=O)NC3CCCCC3)cc2CC1=O,i,i,i,i,i,i,nt
